Source: PubChem BioAssay (NCI)
This is part of a sample that, as a whole, favours compounds with a hit. Of some 79,000 tested, about 15% had one in any assay. Active and inactive are the calls of the source. Cut-off read from the data, not from the text of the source: active = growth inhibition above about 70%; inactive = the rest.

assay: NCI Yeast Anticancer Drug Screen. Data for the mec2-1 strain (AID 157); conditions: S. cerevisiae mec2-1 strain, at 50.0 µM, stronger effect = higher value
Procedure, shortened: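 Strain: mec2-1 (DNA repair/cell cycle alteration). Compound exposure, then growth measured; inhibition expressed relative to vehicle.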

| Structure (SMILES) | growth inhibition |
| --- | --- |
| Clc1nc(N2CCOCC2)c2[nH]cnc2n1 | 5.7% (inactive) |
| COc1ccc(/C=N/Nc2nc(C)c(C)s2)cc1 | 18.4% (inactive) |
| c1cc2c3c(c1)ccc1cccc(c13)CC2 | -34.1% (inactive) |
| COC(=O)C(Cc1c[nH]c2ccccc12)NP(=O)(O)OCC1OC(n2cc(F)c(=O)[nH]c2=O)CC1O (stereo not given) | -17.1% (inactive) |
| Cc1cc(C)c(NC(=O)C(Br)C(Br)c2ccccc2)c(C)c1 (stereo not given) | -5.6% (inactive) |
| O=c1c2ccccc2nnn1OCc1ccccc1 | 3.1% (inactive) |
| O=C(Nc1ccc([N+](=O)[O-])cc1)OCc1ccccc1 | -0.05% (inactive) |
| O=C(/C=C/CC(O)(c1ccccc1)c1ccccc1)Nc1ccccc1Cl | -25.9% (inactive) |
| SC1c2ccccc2-c2ccccc21 | 2.75% (inactive) |
| NCCNCCCCCCCCCCCCOS(=O)(=O)O | -23.6% (inactive) |
| O=C1OC2C(Cl)C3CC1C2C3 (stereo not given) | -9.6% (inactive) |
| CC1(C)COC(c2ccc3ccccc3c2)OC1 | 10.7% (inactive) |
| CCc1ccccc1NOC | -1.9% (inactive) |
| O=C1CNS(=O)(=O)N1 | 8.45% (inactive) |
| CC1(C)OP2(O)(OC(C)(C)c3ccccc32)c2ccccc21 | 5.6% (inactive) |
| COc1ccc(/C=C(\Cl)c2ccc(OC)cc2)cc1 | 3.8% (inactive) |
| CC1S(=O)(=O)OCCCOS1(=O)=O | -19.2% (inactive) |
| CCc1cc(O)cc(C)c1Cl | 29.6% (inactive) |
| O=S(=O)([O-])c1ccc2c(c1)-c1nc-2nc2[n-]c(nc3nc(nc4[n-]c(n1)c1ccc(S(=O)(=O)[O-])cc41)-c1cc(S(=O)(=O)[O-])ccc1-3)c1ccc(S(=O)(=O)[O-])cc21.[Cu+2].[Na+] | -40.1% (inactive) |
| CCOC(=O)Nc1cc(Cl)c2nnn(C(=O)OCC)c2n1 | 98.2% (active) |

| Structure (SMILES) | growth inhibition |
| --- | --- |
| CC1CNC(=O)NC1=O.O.O.[NH2-].[NH2-].[Pt+4] (stereo not given) | 11.2% (inactive) |
| O=C1NC(c2ccccc2)(c2ccccc2)C(=O)N1CNc1ccccn1 | -14.8% (inactive) |
| COC(=O)C1(CC(=O)/C=C/c2ccccc2)NC(=S)NC(=O)C1C#N (stereo not given) | -3.65% (inactive) |
| CCC(C)C(CC)C(=O)N(C)C(=O)N(C)C(C)=O (stereo not given) | 33.3% (inactive) |
| Cc1cc(O)c(C(C)C)cc1N=Cc1ccccc1O | -23.6% (inactive) |
| CCc1cccc(Nc2ccccc2C(=O)O)c1 | 25.2% (inactive) |
| CC(C)c1sc([S-])n[n+]1-c1ccccc1 | -0.65% (inactive) |
| Cc1cnc2cccc(C)c2c1Cl | 0.05% (inactive) |
| c1ccc(CCc2ccccn2)nc1 | 0.8% (inactive) |
| O=C1CC(O)C2C(=O)c3c(c(Cl)c4ccccc4c3O)C(=O)C2C1 (stereo not given) | 12.4% (inactive) |
| CCOC(=O)CC1CC2c3cc(OC)c(OC)cc3CCN2CC1CC (stereo not given) | 12.8% (inactive) |
| Cc1cc(=O)oc2cc3c(cc12)Oc1ccccc1O3 | -11.2% (inactive) |
| COC(=O)C(C(=O)C(=O)Nc1cccc(O)c1)c1nc2ccc(Cl)cc2[nH]c1=O (stereo not given) | -3.95% (inactive) |
| CC(=O)SC12CCCN1C(=O)C1(SC(C)=O)CCCN1C2=O (stereo not given) | 26.4% (inactive) |
| CCCCCCN(CCCCCC)CC(O)c1c(Cl)ccc2ccccc12 (stereo not given) | 96.5% (active) |
| CC(=O)Nc1cc(C)ccn1 | 0.6% (inactive) |
| Cn1c(=O)c2c(ncn2CN2CCN(Cn3cnc4c3c(=O)n(C)c(=O)n4C)CC2)n(C)c1=O | 28.2% (inactive) |
| Nc1cccc(SC2CC(=O)N(c3ccc4c(c3)OCO4)C2=O)c1 (stereo not given) | 92.8% (active) |
| O=S(=O)(c1cnccc1N1CCN(CCO)CC1)N1CCCC1 | -11.2% (inactive) |
| CCCCCCCCCCCCCCCc1cc(OC)ccc1S(=O)(=O)O | 5.8% (inactive) |
